Data: PubChem BioAssay
Inconclusive results are not listed. For part of these data: Results with a measured potency or affinity are listed apart. The source made the active and inactive calls. Unless noted, no rule for the calls is given here.

Tests used:
[1] = antimalarial activity against Dd2 strain (AID 2302;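 active = growth inhibition above 50% at the single 2 µM test dose, taken to imply half-maximal potency below 2 µM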;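 also: 0% = DMSO untreated growth and 100% = chloroquine plus artemisinin killed control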); conditions: P. falciparum Dd2 in RBCs, LDH growth readout, 72 h; at 2 µM; stronger effect = higher value
[2] = human hepatoma cell viability loss – ATP luminescence, cytotoxicity control for P. falciparum antimalarial project, primary screen (AID 2303;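 active = inhibition above 50%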;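 also: 0% = DMSO wells and 100% = digitonin-killed cells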); conditions: HepG2 viability, 24-48 h, at 10 µM, stronger effect = higher value
[3] = target: L-lactate dehydrogenase (Plasmodium falciparum (isolate CDC / Honduras)) (UniProt Q27743); experiment: PfLDH activity inhibition – cell lysate, 3D7 strain, counter-screen for P. falciparum growth inhibition project (AID 2304);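 also: 0% = vehicle and 100% = reference inhibitor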; conditions: P. falciparum 3D7 crude extract, LDH APAD/NBT absorbance; at 2 µM; stronger effect = higher value
Sequence of L-lactate dehydrogenase (Plasmodium falciparum (isolate CDC / Honduras)) (Q27743 whole entry, looked up): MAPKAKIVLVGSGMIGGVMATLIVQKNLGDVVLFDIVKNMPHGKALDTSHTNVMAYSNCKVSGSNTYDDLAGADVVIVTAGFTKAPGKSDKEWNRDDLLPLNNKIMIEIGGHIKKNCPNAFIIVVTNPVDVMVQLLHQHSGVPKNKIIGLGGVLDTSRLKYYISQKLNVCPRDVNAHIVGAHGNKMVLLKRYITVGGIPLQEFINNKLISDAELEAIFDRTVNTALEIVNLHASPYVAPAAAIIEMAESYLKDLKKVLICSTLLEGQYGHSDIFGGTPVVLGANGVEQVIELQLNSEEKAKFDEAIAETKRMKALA

[4] = inhibition of 3D7 malaria parasite growth – strain 3D7 (AID 2306);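 also: 0% = DMSO wells and 100% = chloroquine plus artemisinin control wells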; conditions: P. falciparum 3D7 erythrocytic growth, LDH absorbance, 72 h; at 2 µM; stronger effect = higher value
[5] = target: Plasmodium falciparum protein kinase 6 (PK6, PF3D7_1337100) (UniProt Q8IDW1); experiment: PfPK6 kinase inhibitors, biochemical, TCAMS library (AID 1159586); conditions: recombinant PfPK6, Kinase-Glo ATP depletion luminescence
Sequence of Plasmodium falciparum protein kinase 6 (PK6, PF3D7_1337100) (Q8IDW1 1-305): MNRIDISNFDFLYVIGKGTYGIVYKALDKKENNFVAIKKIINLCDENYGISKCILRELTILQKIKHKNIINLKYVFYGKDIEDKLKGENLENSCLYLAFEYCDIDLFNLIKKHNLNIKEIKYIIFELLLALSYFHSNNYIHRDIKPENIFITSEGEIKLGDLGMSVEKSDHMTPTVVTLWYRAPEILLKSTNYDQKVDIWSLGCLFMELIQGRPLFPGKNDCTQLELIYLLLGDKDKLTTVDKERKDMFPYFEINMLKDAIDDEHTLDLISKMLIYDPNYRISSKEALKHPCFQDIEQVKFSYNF

[6] = target: Protein kinase 7 (PK7), Plasmodium falciparum 3D7 (PF3D7_0213400) (UniProt Q7YTF7); experiment: inhibition of Plasmodium PK7 catalytic activity – biochemical, TCAMS antimalarial set, Kinase-Glo luminescence (AID 1159587); conditions: recombinant PfPK7, Kinase-Glo ATP depletion luminescence
Sequence of Protein kinase 7 (PK7), Plasmodium falciparum 3D7 (PF3D7_0213400) (Q7YTF7 1-343): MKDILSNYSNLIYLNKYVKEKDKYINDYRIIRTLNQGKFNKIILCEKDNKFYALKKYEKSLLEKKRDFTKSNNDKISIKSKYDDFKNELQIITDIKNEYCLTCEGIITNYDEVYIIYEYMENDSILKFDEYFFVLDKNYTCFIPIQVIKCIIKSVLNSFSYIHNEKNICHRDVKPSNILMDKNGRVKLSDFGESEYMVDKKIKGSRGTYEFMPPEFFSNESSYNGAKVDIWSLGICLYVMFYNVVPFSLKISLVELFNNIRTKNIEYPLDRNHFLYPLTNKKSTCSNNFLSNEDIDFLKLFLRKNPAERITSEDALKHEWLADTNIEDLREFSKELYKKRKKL

[7] = target: Calcium-dependent protein kinase 4 (Plasmodium falciparum (isolate 3D7)) (UniProt Q8IBS5); experiment: PfCDPK4 kinase inhibitors, biochemical, TCAMS library (AID 1159588; cut-off not given, nearly all actives have IC50 up to about 0.91 µM); conditions: recombinant PfCDPK4, Kinase-Glo ATP depletion luminescence
Sequence of Calcium-dependent protein kinase 4 (Plasmodium falciparum (isolate 3D7)) (Q8IBS5 whole entry, looked up): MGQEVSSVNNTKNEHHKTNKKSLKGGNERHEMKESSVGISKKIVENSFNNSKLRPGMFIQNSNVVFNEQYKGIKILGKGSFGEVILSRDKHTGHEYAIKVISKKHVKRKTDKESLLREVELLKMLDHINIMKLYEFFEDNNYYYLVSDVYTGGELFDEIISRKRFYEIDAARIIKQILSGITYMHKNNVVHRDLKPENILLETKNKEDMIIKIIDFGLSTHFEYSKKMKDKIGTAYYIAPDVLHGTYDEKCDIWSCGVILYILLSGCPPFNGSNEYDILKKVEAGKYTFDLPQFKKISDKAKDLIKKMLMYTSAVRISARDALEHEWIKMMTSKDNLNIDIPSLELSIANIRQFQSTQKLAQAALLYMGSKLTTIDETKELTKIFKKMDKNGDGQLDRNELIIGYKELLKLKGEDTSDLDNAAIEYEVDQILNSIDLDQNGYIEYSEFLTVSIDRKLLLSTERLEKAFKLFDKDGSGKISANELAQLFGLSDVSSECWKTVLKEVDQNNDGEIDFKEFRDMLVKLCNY

[8] = viability loss in pontine glioma line – cell-based, SU-DIPG-XIII, MIPE4.0, CellTiter-Glo, qHTS, dose response (AID 1347061; cut-off not given, nearly all actives have AC50 up to about 37 µM;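 also: cells exposed to compound for 48 hours before readout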); conditions: CellTiter-Glo ATP luminescence
[9] = viability loss in pontine glioma line – cell-based, JHH-DIPG-1, MIPE4.0, CellTiter-Glo, qHTS, dose response (AID 1347062; cut-off not given, nearly all actives have AC50 up to about 27 µM;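 also: cells exposed to compound for two days before readout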); conditions: JHH-DIPG-1 viability, CellTiter-Glo ATP luminescence
[10] = viability loss in pontine glioma line – cell-based, SU-DIPG-IV, MIPE4.0, CellTiter-Glo, qHTS, dose response (AID 1347063; cut-off not given, nearly all actives have AC50 up to about 30 µM;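 also: compound exposure lasted 48 hours before the viability readout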); conditions: CellTiter-Glo ATP luminescence
[11] = viability loss in pontine glioma line – cell-based, SU-DIPG-XIII, MIPE5.0, CellTiter-Glo, qHTS, dose response (AID 1347064; cut-off not given, nearly all actives have AC50 up to about 23 µM;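 also: cells exposed to compound for 48 hours before the viability read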); conditions: CellTiter-Glo ATP luminescence
[12] = growth inhibition of DIPG cells – cell-based, MIPE5.0 library, qHTS (AID 1347068; cut-off not given, nearly all actives have IC50 up to about 30 µM;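 also: cells exposed to compound for 48 hours before viability readout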); conditions: SU-DIPG-XXV viability
[13] = target: Calcium-dependent protein kinase 1 (Plasmodium falciparum (isolate 3D7)) (UniProt P62344); experiment: PfCDPK1 kinase inhibitors, biochemical, TCAMS library (AID 1159585; cut-off not given, nearly all actives have IC50 up to about 0.98 µM;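 also: inhibitors leave more ATP so luminescence rises with inhibition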); conditions: recombinant PfCDPK1, Kinase-Glo ATP depletion luminescence
Sequence of Calcium-dependent protein kinase 1 (Plasmodium falciparum (isolate 3D7)) (P62344 whole entry, looked up): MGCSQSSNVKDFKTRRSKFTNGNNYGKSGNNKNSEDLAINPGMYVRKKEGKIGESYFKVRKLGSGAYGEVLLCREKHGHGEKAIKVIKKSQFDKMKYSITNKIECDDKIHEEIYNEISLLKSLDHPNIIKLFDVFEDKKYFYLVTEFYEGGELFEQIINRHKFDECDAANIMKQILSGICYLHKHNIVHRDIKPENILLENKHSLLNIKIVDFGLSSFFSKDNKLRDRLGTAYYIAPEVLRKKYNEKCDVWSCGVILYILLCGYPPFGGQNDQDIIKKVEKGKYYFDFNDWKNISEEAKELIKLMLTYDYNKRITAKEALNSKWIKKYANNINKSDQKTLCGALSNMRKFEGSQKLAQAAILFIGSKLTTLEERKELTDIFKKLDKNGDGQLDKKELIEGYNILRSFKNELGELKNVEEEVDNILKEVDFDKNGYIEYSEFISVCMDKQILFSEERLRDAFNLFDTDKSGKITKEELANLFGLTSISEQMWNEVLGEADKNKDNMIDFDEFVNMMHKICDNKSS

Oc1cc(-c2nc(-c3ccccc3)[nH]c2-c2ccncc2)ccc1Cl
inactive: inhibition [3] -6% | outcome [5] | outcome [6] | outcome [7]
active: growth inhibition [1] 91% | inhibition [2] 64% | growth inhibition [4] 96% | AC50 [8] 16.6 µM | AC50 [9] 13.2 µM | AC50 [10] 2.35 µM | AC50 [11] 9.34 µM | IC50 [12] 23.5 µM

Cc1ccc(Nc2nc3cc(Nc4ccnc(Nc5cccc(CS(C)(=O)=O)c5)n4)ccc3o2)cc1
inactive: inhibition [3] 4% | outcome [13] | outcome [6] | outcome [7]
active: growth inhibition [1] 81% | inhibition [2] 55% | growth inhibition [4] 101%

O=C(NCCN1CCCCC1)c1ccc(Nc2nccc(Nc3ccc(Oc4ccccc4)cc3)n2)cc1
active: growth inhibition [1] 91% | inhibition [2] 58% | growth inhibition [4] 101%
inactive: inhibition [3] -2% | outcome [5] | outcome [6] | outcome [7]

N#Cc1cnc(Nc2ccc(Oc3ccccc3)cc2)nc1Nc1cccc(S(N)(=O)=O)c1
active: growth inhibition [1] 86% | inhibition [2] 74% | growth inhibition [4] 96%
inactive: inhibition [3] 3% | outcome [13] | outcome [6] | outcome [7]

Oc1cc(-c2nc(C3(CNCc4ccc(Cl)cc4)CCCCC3)[nH]c2-c2ccncc2)ccc1Cl
inactive: inhibition [2] 35% | inhibition [3] 2% | outcome [5] | outcome [6] | outcome [7]
active: growth inhibition [1] 99% | growth inhibition [4] 100%

Cn1nc(-c2ccc(NC(=O)Nc3ccc4ccccc4c3)c(F)c2)c2cnc(NCCN3CCOCC3)nc21
inactive: growth inhibition [1] 3% | inhibition [3] 1% | outcome [13] | outcome [6] | outcome [7]
active: inhibition [2] 62% | growth inhibition [4] 93%

C#CCNC(=O)c1ccc(-c2ccnc(Nc3cccc(CCCN4CCOCC4)c3)n2)s1
active: inhibition [2] 54% | growth inhibition [4] 82%
inactive: growth inhibition [1] 45% | inhibition [3] -4% | outcome [13] | outcome [6] | outcome [7]

CC(=O)c1ccc(NC(=O)Nc2ccc(N(C)c3ccnc(Nc4cccc(CS(C)(=O)=O)c4)n3)cc2)cc1
active: growth inhibition [1] 98% | inhibition [2] 86% | growth inhibition [4] 100%
inactive: inhibition [3] -1% | outcome [13] | outcome [6] | outcome [7]

CC(=O)Nc1ccc(Nc2ncc([N+](=O)[O-])c(Nc3ccccc3C(N)=O)n2)cc1
active: growth inhibition [1] 97% | growth inhibition [4] 98%
inactive: inhibition [2] 42% | inhibition [3] 2% | outcome [13] | outcome [6] | outcome [7]

CCN(CC)CCCNc1nccc(N(C)c2ccc(NC(=O)Nc3cc(C(F)(F)F)ccc3F)cc2)n1
inactive: growth inhibition [1] 19% | inhibition [3] -6% | outcome [13] | outcome [6] | outcome [7]
active: inhibition [2] 96% | growth inhibition [4] 94%

CCN(CC)CCNC(=O)c1ccc(Nc2ncc([N+](=O)[O-])c(Nc3ccccc3OC)n2)cc1
inactive: inhibition [3] -6% | outcome [13] | outcome [6] | outcome [7]
active: growth inhibition [1] 58% | inhibition [2] 59% | growth inhibition [4] 97%

CN(c1ccc2c(c1)nc(NCc1ccccc1)n2C)c1ccnc(Nc2ccc(CS(C)(=O)=O)cc2)n1
active: growth inhibition [1] 69% | inhibition [2] 61% | growth inhibition [4] 94%
inactive: inhibition [3] 4% | outcome [13] | outcome [6] | outcome [7]

CC(=O)Nc1nc(C)c(-c2csc(Nc3ccc(Cl)cc3)n2)s1
active: growth inhibition [1] 93% | growth inhibition [4] 96%
inactive: inhibition [2] 14% | inhibition [3] 0% | outcome [13] | outcome [6] | outcome [7]

N=C(N)c1ccc(Nc2nccc(Nc3nc(-c4ccccc4)cs3)n2)cc1
inactive: inhibition [2] 13% | inhibition [3] -8% | outcome [13] | outcome [6] | outcome [7]
active: growth inhibition [1] 75% | growth inhibition [4] 96%

CN(C)CCN(C)Cc1nc(-c2ccc3c(Nc4ccc(Oc5ccccc5)cc4)ccnc3c2)cs1
active: growth inhibition [1] 100% | growth inhibition [4] 100%
inactive: inhibition [2] 27% | inhibition [3] -3% | outcome [5] | outcome [6] | outcome [7]

NS(=O)(=O)c1cccc(Nc2nccc(-c3cnn4ncccc34)n2)c1
inactive: inhibition [2] 39% | inhibition [3] 0% | outcome [13] | outcome [6] | outcome [7]
active: growth inhibition [1] 89% | growth inhibition [4] 89%

CCNC(=O)Nc1ccc(N(C)c2ccnc(Nc3ccc(CS(C)(=O)=O)cc3)n2)cc1
active: growth inhibition [1] 99% | growth inhibition [4] 101%
inactive: inhibition [2] -5% | inhibition [3] 2% | outcome [13] | outcome [6] | outcome [7]

Cc1ccc(S(=O)(=O)Nc2ccc(Nc3nccc(Nc4cccc5[nH]ncc45)n3)cc2)cc1
inactive: growth inhibition [1] 5% | inhibition [3] 6% | outcome [13] | outcome [6] | outcome [7]
active: inhibition [2] 57% | growth inhibition [4] 90%

O=C(Cc1ccc(Nc2nccc(Nc3cccc4[nH]ncc34)n2)cc1)Nc1ccc(C(F)(F)F)cc1
inactive: inhibition [2] 12% | inhibition [3] -6% | outcome [13] | outcome [6] | outcome [7]
active: growth inhibition [1] 69% | growth inhibition [4] 100%

COCCNCc1cccc(-c2ccc3c(Nc4cc(O)c(Cl)cc4F)ccnc3c2)c1
active: growth inhibition [1] 79% | growth inhibition [4] 101%
inactive: inhibition [2] -3% | inhibition [3] 7% | outcome [5] | outcome [6] | outcome [7]

CC(C)(CNCc1ccc(F)c(F)c1)c1nc(-c2ccc(Cl)c(O)c2)c(-c2ccnc(N)n2)[nH]1
inactive: inhibition [2] 41% | inhibition [3] -4% | outcome [5] | outcome [6] | outcome [7]
active: growth inhibition [1] 79% | growth inhibition [4] 99%

COc1c(CN2CCCC2)cccc1-c1cc2c(-c3ccc(C(=O)O)c(C(C)C)c3)ccnc2[nH]1
inactive: inhibition [3] -1% | outcome [13] | outcome [6] | outcome [7]
active: growth inhibition [1] 98% | inhibition [2] 56% | growth inhibition [4] 99%

COc1cccc(-n2ncc3c(N/N=C/c4ccc(CN(C)CCN(C)C)cc4)ncnc32)c1
active: growth inhibition [1] 91% | growth inhibition [4] 100%
inactive: inhibition [2] 29% | inhibition [3] -2% | outcome [13] | outcome [6] | outcome [7]

COc1c(CN2CCOCC2)cccc1-c1cc2c(-c3ccc(C(=O)O)c(C(C)C)c3)ccnc2[nH]1
inactive: inhibition [2] 44% | inhibition [3] -3% | outcome [13] | outcome [6] | outcome [7]
active: growth inhibition [1] 90% | growth inhibition [4] 98%

O=C(Nc1cccc(-c2nn3ccccc3c2-c2ccnc(Nc3ccc(-c4ccn[nH]4)cc3)n2)c1)c1c(F)cccc1F
inactive: outcome [5] | outcome [6]

CN(C)CC(O)COc1ccc(Nc2ncc([N+](=O)[O-])c(Nc3ccccc3O)n2)cc1 (centres undefined)
active: growth inhibition [4] 100%
inactive: growth inhibition [1] 20% | inhibition [2] 47% | inhibition [3] -4% | outcome [13] | outcome [6] | outcome [7]

Nc1ncc(-c2cccc(F)c2)cc1-c1nc2ccc(F)cc2[nH]1
active: growth inhibition [1] 88% | inhibition [2] 54% | growth inhibition [4] 100%
inactive: inhibition [3] -3% | outcome [13] | outcome [6] | outcome [7]

N#CCc1ccc(Nc2nccc(Nc3ccc(Oc4ccccc4)cc3)n2)cc1
active: growth inhibition [4] 98%
inactive: growth inhibition [1] 47% | inhibition [2] -1% | inhibition [3] 6% | outcome [5] | outcome [6] | outcome [7]

Cc1cc(Nc2nc(Nc3cccc(Cl)c3)nc3ccccc23)n[nH]1
inactive: inhibition [2] 9% | inhibition [3] -2% | outcome [13] | outcome [6] | outcome [7]
active: growth inhibition [1] 95% | growth inhibition [4] 103%

C(=N\Nc1nccc2sc(-c3ccccc3)cc12)/c1cccnc1
active: growth inhibition [4] 97%
inactive: growth inhibition [1] 10% | inhibition [2] -9% | inhibition [3] 8% | outcome [13] | outcome [6] | outcome [7]

CCN(CC)CCNc1nccc(N(C)c2ccc(NC(=O)Nc3cc(C(F)(F)F)ccc3F)cc2)n1
active: inhibition [2] 74% | growth inhibition [4] 97%
inactive: growth inhibition [1] 25% | inhibition [3] 1% | outcome [13] | outcome [6] | outcome [7]

CN1CCN(Cc2ccc(-c3ccc4c(Nc5ccc(Cl)cc5F)ccnc4c3)o2)CC1
active: growth inhibition [1] 100% | growth inhibition [4] 102%
inactive: inhibition [2] 47% | inhibition [3] -3% | outcome [5] | outcome [6] | outcome [7]

c1ccc(Oc2ccc(Nc3ccnc(Nc4ccc(OCCN5CCCCC5)cc4)n3)cc2)cc1
inactive: inhibition [2] 23% | inhibition [3] -2% | outcome [5] | outcome [6] | outcome [7]
active: growth inhibition [1] 66% | growth inhibition [4] 97%

O=c1[nH]ccc2nc(N[C@@H]3CCNC3)nc(Nc3ccc4c(c3)S(=O)(=O)CC4)c12
active: growth inhibition [1] 99% | growth inhibition [4] 100%
inactive: inhibition [2] -4% | inhibition [3] -2% | outcome [5] | outcome [6] | outcome [7]

COc1cccc(Nc2nccc(-c3c(-c4cccc(NC(=O)c5c(F)cccc5F)c4)nn4ccccc34)n2)c1
inactive: inhibition [2] 35% | inhibition [3] -2% | outcome [5] | outcome [6] | outcome [7]
active: growth inhibition [1] 98% | growth inhibition [4] 98%

COCCNCc1cccc(-c2ccc3c(Nc4ccc(Oc5ccccc5)cc4)ccnc3c2)c1
active: growth inhibition [1] 99% | growth inhibition [4] 101%
inactive: inhibition [2] 25% | inhibition [3] 2% | outcome [5] | outcome [6] | outcome [7]

CC(C)(CNCc1ccccc1)c1nc(-c2ccc(Cl)c(O)c2)c(-c2ccncc2)[nH]1
inactive: inhibition [3] -2% | outcome [5] | outcome [6] | outcome [7]
active: growth inhibition [1] 99% | inhibition [2] 77% | growth inhibition [4] 101%

CC(C)(CNCc1ccc(F)c(F)c1)c1nc(-c2ccc(Cl)c(O)c2)c(-c2ccncc2)[nH]1
inactive: inhibition [3] 2% | outcome [5] | outcome [6] | outcome [7]
active: growth inhibition [1] 89% | inhibition [2] 74% | growth inhibition [4] 102%

c1ccc(Oc2ccc(Nc3ccnc4cc(-c5ccc(CNCCN6CCOCC6)o5)ccc34)cc2)cc1
inactive: inhibition [2] 20% | inhibition [3] -3% | outcome [5] | outcome [6] | outcome [7]
active: growth inhibition [1] 99% | growth inhibition [4] 99%

CN(C)CCNCc1nc(-c2ccc3c(Nc4ccc(Oc5ccccc5)cc4)ccnc3c2)cs1
active: growth inhibition [1] 100% | growth inhibition [4] 101%
inactive: inhibition [2] 8% | inhibition [3] 6% | outcome [5] | outcome [6] | outcome [7]

Cc1cc(F)ccc1-c1nc(Nc2ccncc2)c2ccn(C)c2n1
inactive: growth inhibition [1] 8% | inhibition [2] 9% | inhibition [3] 5% | outcome [5] | outcome [6] | outcome [7]
active: growth inhibition [4] 89%

COc1cc2nccc(Nc3ccc(Oc4ccccc4)cc3)c2cc1OC
inactive: inhibition [2] 13% | inhibition [3] -1% | outcome [5] | outcome [6] | outcome [7]
active: growth inhibition [1] 99% | growth inhibition [4] 102%
